Measured values taken from PubChem BioAssay (EPA / NIEHS).
Calls of active or inactive are those of the source. Rule for the calls: active = hit-call score of the fitted dose curve at least 0.9, where 1 is the maximum; inactive = score below 0.9.

Biological target: Bile acid receptor (Homo sapiens) (UniProt Q96RI1)
Experiment: ATG_IR1_CIS: Attagene CIS-FACTORIAL HepG2 Assay for human Nuclear Receptor Subfamily 1 Group H Member 4 (NR1H4), IR1 submotif (AID 2282946)
Details: IR1 reporter transcription, actives raise or lower the signal
Experimental: ATG_CIS is a cell-based, multiplexed-readout assay that uses HepG2, a human liver cell line, with measurements taken at 24 hours after chemical dosing in a 24-well plate.ATG_IR1_CIS is one of 52 assay component(s) measured or calculated from the ATG_CIS assay. It is designed to make measurements of mRNA induction, a form of inducible reporter, as detected with fluorescence intensity signals by Reverse transcription polymerase chain reaction (RT-PCR) and Capillary electrophoresis technology.Data from the assay component ATG_IR1_CIS was analyzed into 1 assay endpoint. This assay endpoint, ATG_IR1_CIS, was analyzed with bidirectional fitting relative to DMSO as the negative control and baseline of activity. Using a type of inducible reporter, measures of mRNA for gain or loss-of-signal activity can be used to understand the reporter gene at the transcription factor-level as they relate to the gene NR1H4. Furthermore, this assay endpoint can be referred to as a primary readout, because this assay has produced multiple assay endpoints where this one serves a reporter gene function. To generalize the intended target to other relatable targets, this assay endpoint is annotated to the nuclear receptor intended target family, where the subfamily is non-steroidal.
Human liver HepG2 cells are transiently transfected with multiple reporter transcription units (MRTUs) in 6-well plates using FuGene 6 reagent (Roche; 3 ml FuGene/1 mg DNA). The MRTU constructs are regulated by a cis-regulating element (promoter). […] A major difference between the CIS and TRANS system is that in CIS activities of endogenous TFs are measured, whereas the TRANS assay evaluates changes in activities of exogenous, chimeric NR-Gal4 proteins. […] At the end of 24 hour incubation, total RNA was isolated using TriZol reagent (Invitrogen). The isolated RNA is then reverse-transcribed using oligo(dT) primer and Mo-MLV reverse transcriptase (Invitrogen) with DNAse I (Ambion) treatment for 30 min. The one-tenth of the produced cDNA was amplified by PCR using Taq DNA polymerase (Invitrogen) and two reporter sequence-specific primers. The PCR products were fluorescently labeled by primer extension with 6-arboxyfluorescein (6-FAM) 5'-labeled reporter sequence-specific primer (2 min at 95 C, 20 s at 68 C and 10 min at 72 C) and these products were digested with 5U of HpaI (New England Biolabs) for 2h at 37 C. The fragments were purified using Qiaquick PCR columns (Qiagen), analyzed on an ABI 3130xL genetic analyzer (Applied Biosystems) with peak positions identified by using a set of X-rhodamine (ROX)-labeled MapMarker1000 molecular weight standards (BioVentures). The raw capillary electrophoresis data was processed using Attagraph software (Attagene).

Chain of Bile acid receptor (Homo sapiens) (Q96RI1 whole entry, looked up): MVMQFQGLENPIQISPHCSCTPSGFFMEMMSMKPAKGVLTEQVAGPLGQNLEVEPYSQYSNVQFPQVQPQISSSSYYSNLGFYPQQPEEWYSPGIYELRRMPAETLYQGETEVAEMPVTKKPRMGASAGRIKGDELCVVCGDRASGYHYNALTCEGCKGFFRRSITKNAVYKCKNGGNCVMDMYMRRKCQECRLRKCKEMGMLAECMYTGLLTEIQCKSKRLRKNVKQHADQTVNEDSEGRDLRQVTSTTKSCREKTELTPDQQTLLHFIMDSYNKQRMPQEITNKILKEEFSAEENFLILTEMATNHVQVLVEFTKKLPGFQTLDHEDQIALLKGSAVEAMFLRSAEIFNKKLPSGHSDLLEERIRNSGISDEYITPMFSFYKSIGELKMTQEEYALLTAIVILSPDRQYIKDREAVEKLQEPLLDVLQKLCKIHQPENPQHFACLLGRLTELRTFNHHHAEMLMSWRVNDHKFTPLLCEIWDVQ

Compound | outcome | AC50
CNC(=O)CSP(=O)(OC)OC | inactive | 
CCC[CH2][Sn]([Cl])([Cl])[CH2]CCC |  | 1.73 µM (active)
CCOCn1c(-c2ccc(Cl)cc2)c(C#N)c(Br)c1C(F)(F)F |  | 38.3 µM (active)
Cc1cccc(OP(=O)(Oc2cccc(C)c2)Oc2cccc(C)c2)c1 | inactive | 
COc1ccc([N+](=O)[O-])cc1O | inactive | 
CCCCOP(=O)(CCCC)OCCCC | inactive | 
OCCCCO | inactive | 
CCCCCCCCCCCCN(C)C |  | 47.8 µM (active)
C[As+](C)(C)CC(=O)[O-] | inactive | 
N#Cc1ccccc1Cl | inactive | 
CC(c1ccccc1)(c1ccc(O)cc1)c1ccc(O)cc1 |  | 15.6 µM (active)
COCCl | inactive | 
CN(C)[C@@H]1C(=O)C(C(N)=O)=C(O)[C@@]2(O)C(=O)C3=C(O)c4c(O)ccc(Cl)c4[C@@](C)(O)[C@H]3C[C@@H]12 | inactive | 
O=C(O)c1cc(I)cc(I)c1I | inactive | 
CC(C)(c1ccc(O)c(-c2ccccc2)c1)c1ccc(O)c(-c2ccccc2)c1 | inactive | 
Clc1ccc(C(Cl)(Cl)Cl)cn1 | inactive | 
C=CCOC(N)=O | inactive | 
COC(=O)c1cc(Oc2ccc(Cl)cc2Cl)ccc1[N+](=O)[O-] | inactive | 
O=C(NC(=O)c1c(F)cccc1F)Nc1ccc(Cl)cc1 | inactive | 
[F][Sn]([c]1ccccc1)([c]1ccccc1)[c]1ccccc1 |  | 1.24 µM (active)

Compound | outcome | AC50
CC(C)CC(C)(c1ccc(O)cc1)c1ccc(O)cc1 | inactive | 
Nc1c(Oc2ccccc2)cc(O)c2c1C(=O)c1ccccc1C2=O | inactive | 
CCCCCCCCCCBr | inactive | 
CC1CC(=O)O1 (stereo not given) | inactive | 
N#Cc1ccccc1N | inactive | 
COC(=O)Nc1cccc(OC(=O)Nc2cccc(C)c2)c1 | inactive | 
CCCCCCCCCCCCCCC(Br)C(=O)O (stereo not given) | inactive | 
C=CCc1ccccc1O | inactive | 
ClCc1ccccc1CCl |  | 33.4 µM (active)
Cc1cc(SCc2sc(-c3ccc(C(F)(F)F)c(F)c3)nc2C)ccc1OCC(=O)O | inactive | 
ClCc1ccccc1Cl | inactive | 
C=CC(Cl)CCl (stereo not given) | inactive | 
NC(=O)c1ccc(N)nc1 | inactive | 
O=C(O)COc1cc(Cl)c(Cl)cc1Cl | inactive | 
O=C1C=CC(=O)c2ccccc21 | inactive | 
CC(C)[N+](=O)[O-] | inactive | 
O=[N+]([O-])c1ccc(Cl)c([N+](=O)[O-])c1 | inactive | 
Cc1ccccc1OP(=O)(Oc1ccccc1C)Oc1ccccc1C | inactive | 
Brc1ccc(Oc2c(Br)cc(Br)cc2Br)c(Br)c1 | inactive | 
N#Cc1cccnc1 | inactive | 
